The record followed here is PubChem BioAssay.

The first experiment can be described thus: binders of probe aFST on microarray, primary screen, stem cell growth factor project, biochemical, small-molecule microarray, fluorescence 635/667 (AID 1086).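 Further: score merges 667 nm fluorescence with signal-to-noise of each printed compound spot.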 The note with it: higher = more signal.
`C#C[C@H](O[Si](C#Cc1ccccc1)(C(C)C)C(C)C)c1ccccc1` displayed a composite z-score of -0.649. `COCCCNC(=O)[C@@H]1c2ccccc2C(=O)N(CC23CC4CC(CC(C4)C2)C3)[C@H]1c1ccc(CO)cc1`: the composite z-score came to 0.327. Still for that read-out and setting: for `C[C@H]1C2[C@H](Cc3ccccc3)NC(=O)[C@]23C(=O)N[C@H](Cc2ccccc2)C(=O)N[C@@H](Cc2ccccc2)C(=O)NC/C=C\C/C=C/C3[C@@H]2O[C@]12C` (stereo partly specified) the value was -0.137; for `CO[C@]12C=C(Br)[C@@H](C[C@@H]1c1ccccc1)[C@@]1(CO1)C2=O`, 0.0254; for `CO[C@H]1COC(=O)[C@@H](C)COC(=O)[C@H](Cc2ccccc2)NC(=O)CC=C[C@H]1C`, 0.267.

A short description of another experiment: binders of probe aHhip on microarray, primary screen, stem cell growth factor project, biochemical, small-molecule microarray, fluorescence 635/667 (AID 1087).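 Further: score merges spot fluorescence at 667nm with spot signal to noise ratio.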 The note with it: higher = more signal.
For the molecule `C=CC[C@@]1(C(=O)NCC(O)CO)N=C(c2ccc(OCCCO)cc2)O[C@@H]1c1ccccc1CN=[N+]=[N-]` (stereo partly specified), the composite z-score was -0.236. `CO[C@H]1COC(=O)[C@@H](C)NC(=O)CC=C[C@@H](C)[C@H](OC)COC(=O)CC=C[C@@H]1C` yielded a composite z-score of 0.0596.

`CC(C)C[C@@H]1NC(=O)[C@H]2C[C@@H](C(=O)NCCCCCC[N+](C)(C)C)[C@@H](c3ccc(O)cc3)N2C1=O` gave a composite z-score of -0.0994.

As to `Cc1ccc(S(=O)(=O)N[C@H]2COC(=O)CC=C[C@H](C)COC(=O)N[C@@H](C)C(=O)CC=C[C@@H]2C)cc1`, the composite z-score is 0.0053. Same read-out and setting: next, `C#CCCCON=C1C[C@@H](O)[C@@H](O)[C@@H]2[C@@H]3C(=O)N(Cc4ccc5c(c4)OCO5)C(=O)[C@@H]3CC[C@@H]12`: 0.0695. In turn, `CO[C@H]1COC(=O)[C@@H](OCc2ccccc2)C=C[C@H](C)[C@@H](OC)COC(=O)[C@H](OCc2ccccc2)C=C[C@@H]1C` came in with a composite z-score of -0.353. In turn, `COCCOC(=O)N1C(=O)[C@@]2(c3cc(C#CCCO)ccc31)[C@H](c1ccc(OCCO)cc1)N1[C@H](c3ccccc3)[C@H](c3ccccc3)OC(=O)[C@H]1[C@@H]2C(=O)NC[C@H](O)c1ccccc1` yielded a composite z-score of 0.152. Same read-out and setting: for `NC(=O)NCC#Cc1ccc2c(c1)[C@]1(C(=O)N2)[C@H](c2ccccc2OCCO)N2[C@H](c3ccccc3)[C@H](c3ccccc3)OC(=O)[C@H]2[C@@H]1C(=O)N1CCN(c2ncccn2)CC1` the value was -0.0994. Still for that read-out and setting: for `COCCOC(=O)N1C(=O)[C@@]2(c3cc(C#CCCO)ccc31)[C@H](c1ccc(O)cc1)N1[C@H](c3ccccc3)[C@H](c3ccccc3)OC(=O)[C@H]1[C@@H]2C(=O)Nc1nc2ccccc2s1` the value was -0.16.

In turn, `C=C(COC)C(=O)CC[C@H](OC(=O)c1ccccc1-c1ccccc1C(=O)O)c1cccc(OCCO)c1` showed a composite z-score of -0.0296.

With `COC(=O)C(CC#Cc1ccc2c(c1)[C@]1(C(=O)N2)[C@H](C(=O)N2CCCCCCC2)[C@H]2C(=O)O[C@H](c3ccccc3)[C@H](c3ccccc3)N2[C@@H]1c1ccc(O)cc1)C(=O)OC`, the composite z-score is -0.306. Turning to `CCCC[C@H]1OB(O)C[C@H]2C1=C(COC)C[C@H]1C(=O)N(Cc3ccccc3)C(=O)[C@H]12`, the composite z-score turned out to be 0.124. With `COCCOC(=O)N1C(=O)[C@@]2(c3cc(C#CCCO)ccc31)[C@H](C(=O)N1CCCCCCC1)[C@H]1C(=O)O[C@H](c3ccccc3)[C@H](c3ccccc3)N1[C@@H]2c1ccc(O)cc1`, the composite z-score stood at 0.497. For the molecule `Cc1ccc(S[C@]2(C(=O)O)CC(=O)N(Cc3ccccc3)[C@@H]2c2ccc(CO)cc2)cc1`, the composite z-score is -0.367. Same read-out and setting: for `COCCOC(=O)N1C(=O)[C@@]2(c3cc(C#CCNC(N)=O)ccc31)[C@H](c1ccc(OCCO)cc1)N1[C@H](c3ccccc3)[C@H](c3ccccc3)OC(=O)[C@H]1[C@@H]2C(=O)Nc1nc2ccccc2s1` the value was 0.136; for `C=CC[C@@]12N=C(c3ccc(OCCCO)cc3)O[C@@H]1c1ccccc1CN(Cc1ccccc1)C2=O`, -0.138; for `O=C(NCC(O)CO)[C@]1(Cc2ccccc2)N=C(c2ccc(OCCCO)cc2)O[C@@H]1c1ccccc1` (stereo partly specified), 0.189. On the same count and under the same terms, for `C=CCNC(=O)[C@H]1[C@@H]2C(=O)O[C@@H](c3ccccc3)[C@@H](c3ccccc3)N2[C@@H](c2ccccc2OCCO)[C@]12C(=O)N(C(=O)OCCOC)c1ccc(C#CCNC(N)=O)cc12` the value was 0.0623; for `C=CCC(OC(C)=O)[C@@H]1[C@@H](N(Cc2cccc3ccccc23)C(=O)Cc2ccc(F)cc2)c2cc(OCCCO)ccc2N1C(=O)Cc1ccc2ccccc2c1` (stereo partly specified), -0.167. The same measure, in the same setting: for `COC(=O)c1ccc(C#CC(NP(=O)(c2ccccc2)c2ccccc2)c2ccccc2)cc1` (stereo unspecified) the value was 2.35; for `C[C@H]1COC(=O)[C@H](Cc2ccccc2)NC(=O)[C@@H](C)COC(=O)[C@H](Cc2ccccc2)NC1=O`, -0.0994.
